Screens (PubChem)
G9a block: G9a (human) methyltransferase inhibition | G9a H3K9 monomethylation, AlphaScreen, 2 h | Potency, µM (doses to about 102 µM), actives largely listed as inhibitors | Q96KQ7 | AID 504332 | hit rate 8.8% among 350,000; note: nearly all actives have a fitted effect of over 75% in size
Target sequence (Q96KQ7 913-1193 limits assumed): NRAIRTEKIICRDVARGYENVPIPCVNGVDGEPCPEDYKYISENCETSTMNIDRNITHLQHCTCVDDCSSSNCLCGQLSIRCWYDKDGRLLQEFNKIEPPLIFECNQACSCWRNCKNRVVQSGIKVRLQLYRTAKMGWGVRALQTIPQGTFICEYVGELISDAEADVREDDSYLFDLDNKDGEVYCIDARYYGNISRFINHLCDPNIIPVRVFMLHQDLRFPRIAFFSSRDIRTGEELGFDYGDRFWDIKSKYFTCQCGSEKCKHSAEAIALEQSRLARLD
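Compounds were preincubated with 20 nM G9a for 15 min, after which biotinylated H3K9 peptide (500 nM) and SAM (20 uM) started a 2 h room-temperature reaction. Monomethylated product was quantified by antibody-based AlphaScreen chemiluminescence.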
JMJD2A Tudor: inhibitors of human JMJD2A Tudor domain; AID 504339; Potency, µM (series often up to 114 µM), usual class: inhibitors; AlphaScreen JMJD2A-Tudor / H3K4me3 peptide binding; O75164; hit rate 4.4% among 390,000; note: nearly all actives have a fitted effect of over 50% in size
Six1-Eya2 inh: blocks human Six1 binding to Eya2; AlphaScreen GST-Six1/His-Eya2 binding, biochemical; active compounds read low; activity change, % (concentration not given with the values); hit rate 0.56% among 360,000; AID 651725; in the data active = activity change below about -65%; inconclusive = mostly about -30% to -63%
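GST-Six1 + His-Eya2 (5X stock: 250/500 nM); Tris pH 8.0, 300 mM NaCl, 0.05% BSA, 0.02% Tween 20; GSH donor/Ni acceptor beads; 1 h 37 °C dark; AlphaScreen readout.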
HP1b binding inh: HP1-beta chromodomain-methylated histone interaction inhibition; P83916; AlphaScreen HP1-beta / biotin-H3K9me3 peptide binding; Potency, µM (top dose mostly 114 µM), usual class: inhibitors; hit rate 0.56% among 390,000; AID 540317; note: nearly all actives have a fitted effect of over 70% in size
Target sequence (P83916 whole entry, looked up): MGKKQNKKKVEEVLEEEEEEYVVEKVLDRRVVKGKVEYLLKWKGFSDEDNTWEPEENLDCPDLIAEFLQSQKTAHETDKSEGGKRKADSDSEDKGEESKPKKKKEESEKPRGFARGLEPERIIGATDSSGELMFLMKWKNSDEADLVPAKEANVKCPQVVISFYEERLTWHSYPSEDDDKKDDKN
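AlphaScreen: HP1-beta (50 nM) preformed 30 min with biotin-H3(1-18)K9me3 peptide (50 nM) in PBS pH 7.4, 0.01% Tween-20. Compound added for 30 min at RT, then streptavidin donor/nickel chelate acceptor beads (10 ug/mL) for 30 min.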
BAZ2B block: inhibitors of human BAZ2B bromodomain. AlphaScreen BAZ2B-H3K14Ac peptide displacement. hit rate 4.4% among 360,000. Potency, µM (series often up to 114 µM), hits mostly inhibitors; note: nearly all actives have a fitted effect of over 60% in size
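Complex of BAZ2B and biotin-H3K14Ac (50 nM apiece) forms over 30 min at RT, then faces library compounds up to 110 uM for another 30 min; AlphaScreen beads added, 20 min dark incubation, luminescence read.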
CtBP-E1A inh: blocks the CtBP interaction with E1A; AlphaScreen GST-E1A/His-CtBP binding, 1536-well; active compounds read low; activity change, % (no concentration beside the values); hit rate 0.49% among 340,000; in the data active = activity change below about -65%; inconclusive = mostly about -30% to -63%
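AlphaScreen with 125 nM GST-E1A and 125 nM His-CtBP (5X stocks) in Tris pH 8.0, 300 mM NaCl, BSA, Tween 20, TCEP. Compounds preincubated 2 h at 37 deg C, then glutathione donor/nickel acceptor beads added for 1 h at 37 deg C in dark.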
Large screens that a line does not name were inactive. Sampled rows, rich in hits. Any-hit rate of the full collection: about 10%. Unless noted, calls come from the whole dose curve; as a rule, active = well fitted inhibition curve with a large enough effect; inconclusive = small, poorly fitted or top-dose-only effect; inactive = no such curve, though single readings can be large or run the other way.

OCCNCCOc1ccccc1F	none
CCN(CC)C(=O)CC(c1ccc(F)cc1)c1ccc(OC(C)C)cc1 (stereo not drawn)	none (no result: JMJD2A Tudor, Six1-Eya2 inh, HP1b binding inh, CtBP-E1A inh)
NS(=O)(=O)c1ccc(NC(=S)NC(=O)c2ccc3c(c2)OCO3)cc1	G9a block 39.8µM
Cc1c(/C=N/NC(=O)CNc2ccccc2)c2ccccn2c1C(=O)c1ccc(Cl)cc1	none
O=C1CCN(S(=O)(=O)c2ccc(Cl)cc2)N1	G9a block inconclusive
COc1ccc(C(=O)O)cc1NS(=O)(=O)c1cccc2nsnc12	G9a block 4µM
COc1ccc(N2CC(C(=O)Nc3nnc(C4CCCCC4)s3)CC2=O)cc1 (stereo not drawn)	JMJD2A Tudor 22µM
COC(=O)C1=C(C)N(Cc2ccccc2)C(=NCc2ccc(OC)cc2)N[C@H]1c1ccccc1	JMJD2A Tudor inconclusive, BAZ2B block inconclusive (no result: G9a block)
O=C(NCC(=O)N1CCC(Cc2ccccc2)CC1)c1ccc(Cl)cc1	none
C=C1CN(C(C(=O)OC)C(C)C)S(=O)(=O)c2ccc(F)cc21 (stereo not drawn)	none (no result: G9a block, Six1-Eya2 inh, BAZ2B block, CtBP-E1A inh)
C[C@H]1CN([C@@H](C)CO)S(=O)(=O)c2ccc(Br)cc2O[C@@H]1CN(C)C(=O)Cc1ccccc1	none (no result: G9a block, JMJD2A Tudor, HP1b binding inh, BAZ2B block)
CCn1c(CSc2nnc3ccccn23)nc2cc(C(=O)O)ccc21	none
CCOc1cc(/C=N/NC(=O)c2ccc(-c3csc(Nc4ccc(C)cc4)n3)cc2)ccc1OCC(=O)O	G9a block 45µM, JMJD2A Tudor inconclusive, Six1-Eya2 inh inconclusive, BAZ2B block 25µM
COC(=O)c1ccc(NC(=O)Nc2ccc3c(c2)nc(C)n3C)cc1	none
CCOC(=O)c1c(-c2ccccc2)csc1NC(=O)/C(C#N)=C\c1ccc(O)c(OC)c1	JMJD2A Tudor 28µM, HP1b binding inh inconclusive (no result: G9a block, BAZ2B block)
CC(=O)C1=C(O)C(=O)N(c2nccs2)C1c1ccc(Br)cc1 (stereo not drawn)	G9a block inconclusive
CCN1CCN(c2ccc(S(=O)(=O)N3CCCCC3)cc2NC(=O)c2cccc(OC(F)F)c2)CC1	G9a block 13µM
CN1C(=O)C(c2nnc(Nc3cccc4ccccc34)s2)C2CC1(C)Oc1ccccc12 (stereo not drawn)	G9a block 44.7µM, JMJD2A Tudor inconclusive
COc1cccc(-c2n[nH]c(=S)n2Cc2ccco2)c1OC	G9a block inconclusive, JMJD2A Tudor 7.9µM
CC(=O)Nc1ccc(CN(C)c2c(C)nc3ccc(C(=O)N(C)Cc4ccco4)cn23)cc1	none (no result: G9a block, JMJD2A Tudor, HP1b binding inh, BAZ2B block)
O=C(CN1C(=O)COc2ccc(S(=O)(=O)N3CCCCCC3)cc21)Nc1cccc(Cl)c1	none (no result: Six1-Eya2 inh, CtBP-E1A inh)
O=C(c1ccc2c(c1)CCN2S(=O)(=O)c1ccc(Cl)cc1)N1CCN(c2ccc(F)cc2)CC1	none (no result: Six1-Eya2 inh, CtBP-E1A inh)
COc1ccc(C(=O)C(=O)N2CCC(Cc3ccccc3)CC2)cc1OC	none (no result: G9a block, JMJD2A Tudor, HP1b binding inh, BAZ2B block)
COc1ccc(Cc2nc3ccccc3n2CC(=O)N/N=C/c2ccc(C)cc2O)cc1OC	G9a block inconclusive, JMJD2A Tudor inconclusive, BAZ2B block 56.2µM
Cn1c(=O)[nH]c(=O)c2[nH]c(CN3CCN(C(=O)c4ccco4)CC3)nc21	G9a block inconclusive, JMJD2A Tudor 3.16µM
CN(C)c1ccc(Sc2nnc(NC(=O)Nc3ccc(Cl)cc3Cl)s2)cc1	G9a block 28µM
CN1CCSc2ccc(C(=O)NCc3ccccc3F)cc21	G9a block 11.2µM
O=C(CCl)N1N=C(c2ccco2)CC1c1cccs1 (stereo not drawn)	G9a block 10µM
CC(C)CCNCC(=O)NC(c1ccccc1)c1ccccc1	G9a block 5.6µM, JMJD2A Tudor 32µM, BAZ2B block 56µM
CC(=O)Oc1ccc(C(=O)[C@H]2[C@H]3C(=O)N(c4ccc(C)cc4C)C(=O)[C@H]3[C@@H]3C=CC=NN32)cc1	G9a block 3.5µM, JMJD2A Tudor inconclusive
